# Assay results taken from PubChem BioAssay.
# The source made the active and inactive calls.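 Rule for the calls, unless noted: active = visual image review flags a hit and inhibition of aggregation exceeds 20%; inconclusive = visual hit but inhibition at or below 20%; inactive = no hit on visual image review.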
# What was measured:
# [1] = inhibitors of TNFa-induced NFkB p65 translocation, primary screen, imaging, HUVEC, MLSMR starter and 10KST1 sets (AID 438;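 active = inhibition above 20% together with a positive visual image hit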;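 note: compound added about 3h40 before a 20 min TNFalpha stimulation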;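 for inhibition: signal is the nuclear over cytoplasmic p65 intensity ratio per well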); settings: HUVEC TNFa-induced p65 nuclear translocation; cell count: measured here: nuclei count (cytotoxicity indicator), at 2.08 µM; inhibition: at 2 µM, stronger effect = higher value, 0% TNFa-plus-vehicle, 100% no-TNFa wells
# [2] = reduction of polyQ htt aggregates in cells – imaging, exon1htt(103Q)mCFP cells, high-content imaging, primary screen (AID 483); settings: exon1htt(103Q)mCFP cell line, aggregate imaging, at 2 µM; inhibition of aggregation: stronger effect = higher value; nuclei count: measured here: cell count, toxicity;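 note: compound exposure lasted 3 days before fixation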;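 for nuclei count: percent of the per-plate median nuclei count of sample wells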
# [3] = endothelial E-selectin expression blockers – imaging, HUVEC, immunofluorescence, MLSMR starter and 10KST1 sets, primary screen (AID 487;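 active = visually confirmed hit in the image check and inhibition above 20%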;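 for inhibition: signal is fraction of cell area covered by stained E-selectin grains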;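 for nuclei count: 100% = median nuclei count of all wells on the same plate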); settings: HUVEC TNFalpha-induced E-selectin immunofluorescence imaging, at 2 µM; inhibition: stronger effect = higher value; nuclei count: measured here: cell number, toxicity
# [4] = molecular target: Voltage-gated potassium channel subunit beta-2 (Rattus norvegicus) (UniProt P62483); test: inhibitors of rat Kvbeta2 reductase activity – biochemical, NADPH fluorescence, primary screen (AID 622;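 active = fluorescence slope higher than the sample average by over 3 SD, cut at about -0.22 in these data, passing the limit was not always enough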;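 note: slope of raw intensity against log time taken from 70 to 1610 s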); settings: recombinant KvBeta, 4-cyanobenzaldehyde reduction, at 10 µM, stronger effect = higher value
# [5] = molecular target: Voltage-gated potassium channel subunit beta-2 (Rattus norvegicus) (UniProt P62483); test: enhancers of rat Kvbeta2 NADPH turnover – biochemical, NADPH fluorescence, primary screen (AID 623;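 active = NADPH fluorescence slope more negative than the mean of all samples by about 3 SD, 99.7% confidence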;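 note: fluorescence intensity change per second fitted from 20 to 320 s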); settings: Recombinant KvBeta, NADPH fluorescence decrease slope, 10 min; at 10 µM; stronger effect = lower value
# [6] = molecular target: Alpha-2C adrenergic receptor (Homo sapiens) (UniProt P18825); test: compounds altering alpha2C-coupled GIRK flux – cell-based, HEK293 alpha2C/GIRK1/2, thallium flux, primary screen (AID 624;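 active = fluorescence slope after compound addition differing from the mean of all screened samples at 99.7% confidence, in either direction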;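 note: slope of fluorescence ratio to pre-addition baseline per second over 15 to 24 s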); settings: thallium flux BTC fluorescence, at 10 µM, actives lie on both sides
# [7] = blockers of RIG-like receptor reporter activation – cell-based, Sendai virus stimulus, luciferase, 10K MLSCN set, TLR/RLR signaling modifier project, primary screen (AID 602276;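 active = inhibition at or above 50% at 10 µM; inactive = inhibition below 50%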;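 note: firefly luciferase from ISG56 promoter only with Renilla not read in this screen; 0% = Sendai virus plus DMSO and 100% = medium plus DMSO without virus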); settings: HEK293 RL24 IRF3 luciferase reporter, at 10 µM, stronger effect = higher value
# [8] = TLR3 IRF3 reporter activation blockers – cell-based, poly I:C stimulus, luciferase, 10K MLSCN set, primary screen (AID 602277;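 active = inhibition of the reporter signal at or above 50%; inactive = inhibition below 50%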); settings: HEK293-TLR3 RL24 IRF3 luciferase reporter, at 10 µM, stronger effect = higher value
# Alpha-2C adrenergic receptor (Homo sapiens), sequence (P18825 whole entry, looked up): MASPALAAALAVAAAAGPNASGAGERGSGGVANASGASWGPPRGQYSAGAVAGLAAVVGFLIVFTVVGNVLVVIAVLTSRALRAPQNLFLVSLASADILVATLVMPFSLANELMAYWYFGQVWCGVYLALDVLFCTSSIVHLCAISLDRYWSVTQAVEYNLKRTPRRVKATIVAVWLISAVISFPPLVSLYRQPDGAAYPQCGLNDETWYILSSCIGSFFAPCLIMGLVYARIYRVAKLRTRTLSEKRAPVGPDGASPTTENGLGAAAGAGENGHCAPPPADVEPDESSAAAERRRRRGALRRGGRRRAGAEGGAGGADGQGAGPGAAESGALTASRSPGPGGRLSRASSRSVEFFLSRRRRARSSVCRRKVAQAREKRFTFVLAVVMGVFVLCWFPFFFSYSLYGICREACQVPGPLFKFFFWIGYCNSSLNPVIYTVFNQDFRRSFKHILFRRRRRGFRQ
# Voltage-gated potassium channel subunit beta-2 (Rattus norvegicus), sequence (P62483 whole entry, looked up): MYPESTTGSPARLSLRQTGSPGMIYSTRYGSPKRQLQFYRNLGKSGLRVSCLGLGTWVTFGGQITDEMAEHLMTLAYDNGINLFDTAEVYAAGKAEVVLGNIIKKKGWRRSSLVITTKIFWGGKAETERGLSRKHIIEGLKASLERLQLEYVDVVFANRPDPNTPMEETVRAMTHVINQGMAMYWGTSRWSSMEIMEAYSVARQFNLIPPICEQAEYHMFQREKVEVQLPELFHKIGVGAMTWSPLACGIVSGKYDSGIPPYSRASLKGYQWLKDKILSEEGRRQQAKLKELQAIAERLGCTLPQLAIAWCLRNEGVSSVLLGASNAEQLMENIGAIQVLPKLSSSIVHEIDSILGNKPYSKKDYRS
Compound,cell count [1],inhibition [1],inhibition of aggregation [2],nuclei count [2] [%],nuclei count [3] [%],fluorescence slope [4],NADPH fluorescence slope [5],slope [6],inhibition [7],inhibition [8],inhibition [3]
Cc1cc(NC(=O)c2ccccc2)ncc1NC(=O)c1ccco1,427,12.5% (inactive),11.4% (inactive),100,147,-0.603 (inactive),2.5e-05 (inactive),0.00711 (inactive),7.79% (inactive),-25.3% (inactive),–
COc1ccc(S(=O)(=O)N2CN(Cc3ccco3)c3nc4ccccc4nc32)cc1,600,-3.6% (inactive),-1.4% (inactive),82.9,134,-0.605 (inactive),-1.5e-05 (inactive),0.00619 (inactive),10.9% (inactive),20% (inactive),-118% (inactive)
CCCC1c2ccc(C)n2CCN1C(=O)Nc1ccccc1Cl (centres undefined),243,2.3% (inactive),-6.4% (inactive),100,94.7,-0.564 (inactive),2.7e-05 (inactive),0.0054 (inactive),-53.4% (inactive),-190% (inactive),-1% (inactive)
Cc1ccc(NC(=O)CSc2nnc(CNC(=O)c3c(F)cccc3Cl)o2)cc1,645,-10% (inactive),-19.6% (inactive),108,118,-0.346 (inactive),-7.5e-06 (inactive),0.00601 (inactive),1.9% (inactive),10.9% (inactive),-49% (inactive)
O=C(c1ccc2nc(N3CCOCC3)sc2c1)N1CCCC1,708,-11.2% (inactive),6% (inactive),62.7,116,-0.564 (inactive),-2.7e-05 (inactive),0.00689 (inactive),3.55% (inactive),3.65% (inactive),-70.6% (inactive)
O=C(O)c1cccc(NS(=O)(=O)c2ccc3nnn(O)c3c2)c1,435,10.6% (inactive),-5.7% (inactive),108,152,-0.403 (inactive),-5.1e-06 (inactive),0.00611 (inactive),12.9% (inactive),18.7% (inactive),–
CC1=C(C(=O)OC2CCCCC2)C(c2ccc(C)o2)C2=C(CC(C)(C)CC2=O)N1 (centres undefined),493,-2.4% (inactive),3.3% (inactive),122,112,-0.25 (inactive),-1.1e-05 (inactive),0.0052 (inactive),7.33% (inactive),29.1% (inactive),-13.3% (inactive)
COc1cccc(NC(=O)COC(=O)c2ccco2)c1,393,-4% (inactive),-17.7% (inactive),92.3,122,-0.47 (inactive),7.3e-06 (inactive),0.00724 (inactive),13.4% (inactive),20.6% (inactive),-0.6% (inactive)
Cc1nc2ccc(S(=O)(=O)NC(C(=O)N3CCCC3)C(C)C)cc2s1 (centres undefined),677,1.8% (inactive),-21.4% (inactive),111,110,-0.613 (inactive),1.2e-05 (inactive),0.00717 (inactive),12.9% (inactive),13.8% (inactive),-33% (inactive)
Cc1ccc(Cn2nnc(C(=O)Nc3cccc(C)c3C)c2N)cc1,457,9.4% (inactive),1.7% (inactive),95.1,150,-0.565 (inactive),2.2e-07 (inactive),0.00621 (inactive),6.59% (inactive),9.57% (inactive),–
CNS(=O)(=O)c1cccc(C(=O)OCC(=O)c2cc(C)n(-c3ccc4c(c3)OCO4)c2C)c1,406,2.5% (inactive),-7.6% (inactive),97.3,156,-0.436 (inactive),-4.7e-05 (inactive),0.0143 (active),-1.89% (inactive),10.6% (inactive),–
FC(F)(F)c1cc(-c2ccco2)nc(N2CCOCC2)n1,645,-8.5% (inactive),-15% (inactive),89,118,-0.586 (inactive),-1.4e-05 (inactive),0.00435 (inactive),16.2% (inactive),15.5% (inactive),-83.2% (inactive)
O=C(OCc1nnc(-c2ccc(Cl)cc2)o1)c1ccc(=O)n(Cc2ccccc2)n1,413,1.7% (inactive),3% (inactive),99.3,160,-0.44 (inactive),-5e-05 (inactive),0.00426 (inactive),-5.01% (inactive),-8.16% (inactive),–
COc1ccc(-c2[nH]c(-c3cccc(OC)c3)nc2SCC(=O)NCc2ccco2)cc1,672,10.5% (inactive),5.3% (inactive),102,124,-0.484 (inactive),-1.7e-05 (inactive),0.00547 (inactive),10.3% (inactive),4.41% (inactive),-5.4% (inactive)
O=C(O)CCc1ccc(-c2ccc(F)cc2)n1CC(=O)O,411,7.9% (inactive),0.9% (inactive),97,142,-0.462 (inactive),-0.000309 (inactive),0.00527 (inactive),10.3% (inactive),19.7% (inactive),–
COc1ccc(Br)cc1C1N2CC3(C)CN1CC(C)(C2)C3=O (centres undefined),435,5.6% (inactive),6.8% (inactive),96.9,148,-0.389 (inactive),-0.000152 (inactive),0.00688 (inactive),-3.74% (inactive),10.3% (inactive),–
COc1cccc(C(=O)Nc2ccc(C)cc2)c1,410,-0.2% (inactive),4.8% (inactive),95.1,154,-0.367 (inactive),4.6e-05 (inactive),0.00626 (inactive),-48.7% (inactive),-91.5% (inactive),–
Cn1c(COc2ccc(Cl)cc2)nnc1SCC(=O)NC1CCCCC1,328,-1.3% (inactive),19.6% (inactive),91.8,107,-0.545 (inactive),-1.7e-05 (inactive),0.00395 (inactive),-9.58% (inactive),-7.85% (inactive),-90.6% (inactive)
O=C(Nc1cccnc1)c1noc2c1CCCCC2,253,-3.9% (inactive),14.8% (inactive),98.5,113,-0.325 (inactive),-1.6e-05 (inactive),0.00304 (inactive),33.4% (inactive),-4.09% (inactive),-1.4% (inactive)
Cc1ccc(S(=O)(=O)N2C(=O)CCC2C(=O)Nc2ccc3c(c2)OCCO3)cc1 (centres undefined),430,3.8% (inactive),-9.4% (inactive),101,102,-0.446 (inactive),-2.2e-05 (inactive),0.00315 (inactive),10.3% (inactive),27.4% (inactive),-32.2% (inactive)
Cc1onc(-c2ccccc2)c1C(=O)Nc1sc2c(c1C(N)=O)CCC2,404,4.8% (inactive),-0.6% (inactive),107,139,-0.282 (inactive),-1.9e-05 (inactive),0.00375 (inactive),8.08% (inactive),-31.8% (inactive),–
CCOC(=O)c1c(NC(=O)c2nn(CC)cc2Br)c(C#N)cn1-c1ccccc1,467,0.6% (inactive),-9.2% (inactive),51.8,93.5,-0.407 (inactive),-2.9e-05 (inactive),0.00368 (inactive),0.0192% (inactive),-9.02% (inactive),-36.5% (inactive)
COc1ccc(-c2noc(-c3ccccc3C(=O)Nc3cccnc3)n2)cc1OC,395,-5.7% (inactive),-13.9% (inactive),103,115,-0.458 (inactive),-3.1e-05 (inactive),0.00579 (inactive),1.54% (inactive),0.376% (inactive),-57.8% (inactive)
CCCn1c(N)c(C(=O)CSc2nnc(Cc3ccccc3)o2)c(=O)n(C)c1=O,412,1% (inactive),4.7% (inactive),99.8,150,-0.556 (inactive),0.00012 (inactive),0.00683 (inactive),9.61% (inactive),-3.84% (inactive),–
